These results are taken from PubChem BioAssay AID1671202 (University of Kansas High Throughput Screening Laboratory, 2021).

As usually defined, the inhibition is the change of the read-out against control, counted positive when it falls.

Where “and” joins values, the source holds several entries; their conditions need not be identical. Equal values may be shown once. In all, about 190,000 compounds went through this assay and about 6,900 (3.6%) were called active. Cut-off read from the data, not from the text of the source: active = inhibition above about 50%; inactive = the rest. What follows is part of a selection rich in actives, with near analogues and random picks from the rest. Where a structure was tested more than once in an assay, its records may differ in their call.

The target of this test is Huntingtin (Homo sapiens) (UniProt P42858). The test is described as follows: mutant huntingtin-calmodulin interaction inhibitors – biochemical, AlphaScreen, primary screen (AID 1671202).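 Note: 0% = both proteins with DMSO and 100% = one protein alone.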 The note with it: AlphaScreen His-mHTT/GST-CaM binding, luminescence; at 15 µM, stronger effect = higher value.
Sequence of Huntingtin (Homo sapiens) (P42858 whole entry, looked up, stated change not applied): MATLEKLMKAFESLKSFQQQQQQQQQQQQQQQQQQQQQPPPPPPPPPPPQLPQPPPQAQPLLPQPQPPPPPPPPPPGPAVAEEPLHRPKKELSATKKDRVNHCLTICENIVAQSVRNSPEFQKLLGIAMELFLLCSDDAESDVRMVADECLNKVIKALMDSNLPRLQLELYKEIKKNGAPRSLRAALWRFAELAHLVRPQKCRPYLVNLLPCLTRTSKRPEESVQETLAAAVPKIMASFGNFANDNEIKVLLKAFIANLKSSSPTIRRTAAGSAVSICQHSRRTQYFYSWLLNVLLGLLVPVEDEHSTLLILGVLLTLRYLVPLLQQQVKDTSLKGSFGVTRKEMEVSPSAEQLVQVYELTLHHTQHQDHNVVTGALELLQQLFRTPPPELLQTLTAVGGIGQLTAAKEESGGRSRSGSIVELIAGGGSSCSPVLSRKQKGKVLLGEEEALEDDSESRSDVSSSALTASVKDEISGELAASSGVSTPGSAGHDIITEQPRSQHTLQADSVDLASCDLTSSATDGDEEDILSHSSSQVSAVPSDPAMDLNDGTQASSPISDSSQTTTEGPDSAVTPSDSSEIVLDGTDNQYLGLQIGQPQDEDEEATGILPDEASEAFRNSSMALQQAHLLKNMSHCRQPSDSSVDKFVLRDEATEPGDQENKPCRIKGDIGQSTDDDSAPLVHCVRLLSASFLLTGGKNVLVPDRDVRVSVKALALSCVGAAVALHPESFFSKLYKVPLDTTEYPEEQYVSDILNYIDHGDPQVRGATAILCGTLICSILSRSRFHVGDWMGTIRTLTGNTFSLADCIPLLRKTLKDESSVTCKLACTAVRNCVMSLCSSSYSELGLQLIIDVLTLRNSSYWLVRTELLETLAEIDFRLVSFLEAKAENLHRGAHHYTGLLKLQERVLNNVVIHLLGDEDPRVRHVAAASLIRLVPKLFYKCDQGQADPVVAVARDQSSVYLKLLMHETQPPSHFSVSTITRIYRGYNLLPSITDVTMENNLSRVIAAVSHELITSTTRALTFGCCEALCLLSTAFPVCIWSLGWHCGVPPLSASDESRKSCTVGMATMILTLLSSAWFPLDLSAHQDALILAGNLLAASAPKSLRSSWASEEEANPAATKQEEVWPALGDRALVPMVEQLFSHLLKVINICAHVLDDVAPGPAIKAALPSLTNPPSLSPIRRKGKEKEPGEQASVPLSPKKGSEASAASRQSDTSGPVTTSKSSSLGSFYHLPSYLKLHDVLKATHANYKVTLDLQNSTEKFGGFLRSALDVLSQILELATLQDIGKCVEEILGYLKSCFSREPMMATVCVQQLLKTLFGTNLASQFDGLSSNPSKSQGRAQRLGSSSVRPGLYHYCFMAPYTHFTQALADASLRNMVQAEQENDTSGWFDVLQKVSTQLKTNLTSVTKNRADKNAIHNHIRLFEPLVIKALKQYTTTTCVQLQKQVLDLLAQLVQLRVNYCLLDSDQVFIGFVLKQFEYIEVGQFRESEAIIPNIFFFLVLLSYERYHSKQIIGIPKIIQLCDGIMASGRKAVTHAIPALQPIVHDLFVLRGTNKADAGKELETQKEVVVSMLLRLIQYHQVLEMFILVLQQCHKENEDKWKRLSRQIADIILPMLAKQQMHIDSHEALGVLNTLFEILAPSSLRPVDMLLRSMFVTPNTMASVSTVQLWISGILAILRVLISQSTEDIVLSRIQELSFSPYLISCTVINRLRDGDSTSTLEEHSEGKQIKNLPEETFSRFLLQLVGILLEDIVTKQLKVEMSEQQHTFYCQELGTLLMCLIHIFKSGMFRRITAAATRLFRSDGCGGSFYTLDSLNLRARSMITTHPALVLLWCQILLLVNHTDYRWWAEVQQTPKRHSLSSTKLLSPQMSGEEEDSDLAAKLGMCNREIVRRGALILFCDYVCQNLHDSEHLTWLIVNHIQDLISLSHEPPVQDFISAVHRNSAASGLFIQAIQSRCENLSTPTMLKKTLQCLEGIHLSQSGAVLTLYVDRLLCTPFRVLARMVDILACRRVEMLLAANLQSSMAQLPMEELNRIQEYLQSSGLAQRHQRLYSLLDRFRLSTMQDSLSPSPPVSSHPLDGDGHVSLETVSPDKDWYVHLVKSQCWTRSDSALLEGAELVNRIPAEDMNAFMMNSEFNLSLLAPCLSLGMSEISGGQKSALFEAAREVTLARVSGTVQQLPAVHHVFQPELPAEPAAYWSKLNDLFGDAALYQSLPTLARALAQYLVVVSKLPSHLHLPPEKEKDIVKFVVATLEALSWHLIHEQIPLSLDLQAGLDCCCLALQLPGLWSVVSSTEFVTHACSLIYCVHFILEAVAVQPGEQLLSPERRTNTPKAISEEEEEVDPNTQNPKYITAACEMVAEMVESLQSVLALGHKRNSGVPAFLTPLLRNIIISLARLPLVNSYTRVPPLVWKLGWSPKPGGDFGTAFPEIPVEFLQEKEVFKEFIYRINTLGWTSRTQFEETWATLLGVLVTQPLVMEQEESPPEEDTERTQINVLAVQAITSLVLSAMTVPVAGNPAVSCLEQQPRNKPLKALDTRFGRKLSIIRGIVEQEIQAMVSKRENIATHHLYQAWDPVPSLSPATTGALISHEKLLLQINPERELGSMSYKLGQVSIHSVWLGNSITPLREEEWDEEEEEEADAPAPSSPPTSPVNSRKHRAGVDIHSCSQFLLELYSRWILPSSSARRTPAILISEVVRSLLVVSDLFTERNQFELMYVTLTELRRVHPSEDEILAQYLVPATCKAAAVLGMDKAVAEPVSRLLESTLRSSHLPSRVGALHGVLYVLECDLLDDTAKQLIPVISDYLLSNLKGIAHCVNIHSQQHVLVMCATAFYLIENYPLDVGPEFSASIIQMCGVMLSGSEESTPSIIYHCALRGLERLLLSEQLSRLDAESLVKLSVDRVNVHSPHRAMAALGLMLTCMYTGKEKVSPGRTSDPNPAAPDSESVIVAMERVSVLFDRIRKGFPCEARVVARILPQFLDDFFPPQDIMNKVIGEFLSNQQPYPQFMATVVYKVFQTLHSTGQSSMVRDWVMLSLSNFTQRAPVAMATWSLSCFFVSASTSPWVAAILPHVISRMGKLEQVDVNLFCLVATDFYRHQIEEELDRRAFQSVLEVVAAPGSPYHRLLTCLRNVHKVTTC
As to `O=C(Nc1nncs1)c1ccc2nc(-c3ccco3)c(-c3ccco3)nc2c1`, the inhibition is 99.4% (active).
For `Cc1ccnc(NC(c2ccc(O)cc2)c2ccc3ccc(C)nc3c2O)c1` (configuration not stated), the inhibition is 98% (active).
Next, `N=C1S/C(=C\c2cccs2)C(=O)N1c1ccc2c(c1)OCO2`: 2% (inactive); `Cn1nccc1C(=O)N1CCC(c2nncn2-c2ccccc2)CC1`: -1.38% (inactive); `Cc1nn2cc(-n3cc([N+](=O)[O-])cn3)cnc2c1[N+](=O)[O-]`: -2.97% (inactive).
For the compound `Cc1ccc(F)cc1NS(=O)(=O)c1cccc2cccnc12`, the inhibition was 2% (inactive).
For `COc1ccc(CCNC(=S)NC2Cc3ccccc3C2)cc1OC`, the inhibition is 6.9% (inactive).
Next, `O=C(NCc1ccccc1Cl)c1cnn2c3c(cnc12)CCCCCC3`: -7% (inactive); `CN(C(=O)Cc1c[nH]c2ccccc12)C1(C(=O)NC2CCCCC2)CCCCC1`: 6% (inactive); `NS(=O)(=O)c1ccc(C(=O)NCCOc2ccc(-c3ccccn3)nn2)cc1`: 100% (active).
The same measure for `Cc1cc(C)c(NC(=O)CNC2CC(C)(C)NC(C)(C)C2)c(C)c1`: -6.9% (inactive); for `O=C(NCc1nnc2n1CCCC2)c1ccc2c(c1)OCO2`: -5.87% (inactive); for `N#CCOc1ccc2c(=O)c(-c3ccccc3)coc2c1`: -3% (inactive).
Consider `O=C(c1cccs1)N1CCN(C2=NN=C(c3ccccc3)CS2)CC1`, for which the inhibition was 86.5% (active).
Consider `O=C(COc1coc(CN2CCc3ccccc32)cc1=O)NCc1ccco1`, for which the inhibition is 19.5% (inactive).
With `O=C(c1ccco1)N1CCN(c2ccc([N+](=O)[O-])cc2)CC1`, the inhibition was 0.2% (inactive).
Turning to `COc1cc(/C=C2\C(C)=C(C#N)c3nc(N)c(C#N)c(C)c32)ccc1O`, the inhibition is 60% (active).
Consider `Cc1ccc(C(=O)COc2ccccc2Cl)cc1C`, for which the inhibition is -114% (inactive).
In the case of `CCOc1ccc(CC(=O)N2CCCC3(C2)Nc2cccnc2NC3=NC2CCCC2)cc1` (configuration not stated), the inhibition was 11.4% (inactive).
On to `O=C1OC(c2cccc(F)c2)=N/C1=C\c1ccc(Br)cc1`, for which the inhibition is -1% (inactive).
As for `CCN(Cc1ccccc1)C(=O)c1ccccc1Cl`, the inhibition is -7.8% (inactive).
Turning to `Cc1ccc(C(=O)N2CCc3sc(C(=O)NCCC(C)C)cc3C2)cc1`, the inhibition is -0.52% (inactive).
On to `CC1(C)CC(=O)C(C(=N)CC2CC(=O)NC(=O)C2)=C(O)C1`, for which the inhibition was 3% (inactive).
For `CC(=O)C1=C(C)NC(SCC(=O)c2ccccc2)=C(C#N)C1c1ccc(Br)cc1` (configuration not stated), the inhibition was -23.7% (inactive).
The same measure for `COCc1cc(C)nc2sc(C(N)=O)c(N)c12`: -5% (inactive); for `Clc1ccc2[nH]c3c(c2c1)CCCC3NCCOc1ccccc1` (configuration not stated): 100% (active).
As to `CCC(Sc1nc2n[nH]c(C)c2c(=N)n1-c1ccc(OC)cc1)C(=O)Nc1ccccc1OC` (configuration not stated), the inhibition was 30% (inactive).
`CC1C(=O)N(Cc2cn(CC3CCCCC3)nn2)CCS(=O)(=O)N1Cc1ccc(-c2cccc(N(C)C)c2)cc1` (configuration not stated): the inhibition was 65.9% (active).
As for `CCCCCCN1C[C@@H](O)[C@H](n2cc(COC(=O)c3ccccc3)nn2)C[C@@H]1c1ccc(Cl)cc1`, the inhibition is -4.7% (inactive).
On to `COc1ccc(-c2csc(/C(C#N)=C/Nc3cccc([N+](=O)[O-])c3)n2)cc1`, for which the inhibition is -1% (inactive).
In the case of `COc1ccc(C(=O)Nc2ccccc2F)cc1OC`, the inhibition was -1.2% (inactive).
As for `CC(C)C1(CCN(Cc2ccc3c(c2)OCO3)C(=O)c2ccco2)CCOC(C)(C)C1` (configuration not stated), the inhibition is -2.26% (inactive).
With `O=C1C2C(C(=O)N1c1cc([N+](=O)[O-])ccc1Cl)C1C=CC2C12CC2` (configuration not stated), the inhibition was 4% (inactive).
With `CCOc1ccc(CNC(=O)C2CCCN(c3ccc(N4CCOCC4)nn3)C2)cc1` (configuration not stated), the inhibition is -1.05% (inactive).
On to `COc1ccccc1N1CCN(C(=O)Cc2csc(Nc3nc(C)cc(C)n3)n2)CC1`, for which the inhibition was 65% (active).
Consider `O=C(c1ccc2c(c1)OCO2)N1CCC(n2nc(-c3ccsc3)ccc2=O)CC1`, for which the inhibition is 98% (active).
Next, `Cc1c(NC(=O)c2c([N+](=O)[O-])cnn2C)c(=O)n(-c2ccccc2)n1C`: -3% (inactive); `CC(C)=CCOc1ccc2cc(-c3ccccc3)c(=O)oc2c1`: -45.3% (inactive); `CCOC(=O)CCC(=O)N1CCN(C2=NN=C(c3ccccc3)CS2)CC1`: 32.5% (inactive).
On to `COc1ncccc1CNC(=O)c1cccs1`, for which the inhibition was -2.2% (inactive).
Consider `COc1cc(/C=C(\C#N)c2nc3ccccc3[nH]2)ccc1OCC#N`, for which the inhibition is 12% (inactive).
In the case of `N#C/C(=C\c1cccn1-c1ccc([N+](=O)[O-])cc1)c1nn(CCO)c(N)c1C#N`, the inhibition is -2.4% (inactive) and 4% (inactive).
For `COc1ccccc1-c1nc(C2CCN(C(=O)c3ccc(Cl)cc3)CC2)no1`, the inhibition is 38.7% (inactive).
For `Nc1ncnc(NCc2cccc(Cl)c2)c1[N+](=O)[O-]`, the inhibition was 3% (inactive).
As to `CCOc1ccc(-c2cc(C(=O)NCc3ccccn3)c3ccccc3n2)cc1`, the inhibition was -9.8% (inactive) and 70% (active).
Take `Cc1cccc2[nH]c(S(=O)(=O)Cc3ccc(F)cc3Cl)nc12`: the inhibition was -2% (inactive).
With `C=CCN(C(C)=O)c1nc(C)c(Cl)c(OC)n1`, the inhibition was -2% (inactive).
As for `NCCN1C(=O)c2[nH]nc(-c3ccccc3)c2C1c1ccccc1` (configuration not stated), the inhibition was 9% (inactive).
As for `COc1ccc(NC(=O)c2ccc(OC)c([N+](=O)[O-])c2)cc1Cl`, the inhibition was -0.1% (inactive).
The same measure for `O=C(CSc1ncc(CO)n1Cc1ccccc1)Nc1ccc([N+](=O)[O-])cc1`: 20.9% (inactive).
Turning to `CCOC(=O)N1CCC(c2nnc(Cc3ccc(OC)cc3)s2)CC1`, the inhibition is -8.5% (inactive).
Next, `COc1ccc(OCCCC(=O)Nc2ccccc2)cc1`: -9.6% (inactive).
As for `CCc1ccc(CNC(=O)C2CC(=O)N(c3ccc4c(c3)CCN4C(C)=O)C2)cc1` (configuration not stated), the inhibition is -4.01% (inactive).
Take `Cn1nc(C(=O)NCc2ccccc2)c2c1CCN(C(=O)c1cccc(F)c1)C2`: the inhibition is 64.8% (active).
With `CCCCN(CC)S(=O)(=O)c1ccc(Cl)cc1`, the inhibition was -36.2% (inactive).
As to `CCOc1ccc(/C=C2/N=C(c3ccc(Cl)cc3)OC2=O)cc1OCC`, the inhibition was -5% (inactive).
`CSCCC(NS(=O)(=O)c1cccs1)C(=O)O` (configuration not stated): the inhibition was -3.2% (inactive).
As to `COc1ccccc1NC(CNS(=O)(=O)c1ccc(Cl)cc1)c1ccccc1` (configuration not stated), the inhibition was 64% (active).
Consider `Cc1cccc(NC(=O)N2CCc3c(c(-c4nc(C5CC5)no4)nn3C)C2)c1`, for which the inhibition was 34.8% (inactive).
Consider `O=C(NCc1ccc(Cl)cc1)c1ccc2ncnc(N3CCOCC3)c2c1`, for which the inhibition is -1.3% (inactive).
For `COc1ccccc1NC(=O)Cn1nnc(-c2ccccc2F)n1`, the inhibition was -2.8% (inactive).
Regarding `COc1cc(/C=C(\C#N)c2nc3ccc(C)cc3[nH]2)c(Br)cc1O`, the inhibition is 47.5% (inactive) and 79% (active).
